# The full ranking holds about 33,000 sequences; the median of “E-score (-0.5 to 0.5)” is about -0.053, and the highest 2% start at about 0.37. The full list was thinned out, with the highest values kept by preference.
# Biological target: Hap1 (UniProt P0CE41)
# Test: PBM E-score (8-mer binding enrichment) (E-score (-0.5 to 0.5)); higher = stronger / more preferred TF binding
# Details: protein concentration: 200 nM; construct: GST-DNA-binding domain
# How it was run: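 E-scores (a modified Wilcoxon-Mann-Whitney statistic) were assigned by the Universal PBM Analysis Suite to every ungapped eight-base word pooled with its reverse complement. The input came from universal all-10-mer Agilent arrays made double-stranded by primer extension and probed with GST-tagged yeast transcription factors at about 100-200 nM. Fluorescent anti-GST detected bound protein, and masliner normalised the scans.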
# Sequence of UniProt P0CE41 (P0CE41 whole entry): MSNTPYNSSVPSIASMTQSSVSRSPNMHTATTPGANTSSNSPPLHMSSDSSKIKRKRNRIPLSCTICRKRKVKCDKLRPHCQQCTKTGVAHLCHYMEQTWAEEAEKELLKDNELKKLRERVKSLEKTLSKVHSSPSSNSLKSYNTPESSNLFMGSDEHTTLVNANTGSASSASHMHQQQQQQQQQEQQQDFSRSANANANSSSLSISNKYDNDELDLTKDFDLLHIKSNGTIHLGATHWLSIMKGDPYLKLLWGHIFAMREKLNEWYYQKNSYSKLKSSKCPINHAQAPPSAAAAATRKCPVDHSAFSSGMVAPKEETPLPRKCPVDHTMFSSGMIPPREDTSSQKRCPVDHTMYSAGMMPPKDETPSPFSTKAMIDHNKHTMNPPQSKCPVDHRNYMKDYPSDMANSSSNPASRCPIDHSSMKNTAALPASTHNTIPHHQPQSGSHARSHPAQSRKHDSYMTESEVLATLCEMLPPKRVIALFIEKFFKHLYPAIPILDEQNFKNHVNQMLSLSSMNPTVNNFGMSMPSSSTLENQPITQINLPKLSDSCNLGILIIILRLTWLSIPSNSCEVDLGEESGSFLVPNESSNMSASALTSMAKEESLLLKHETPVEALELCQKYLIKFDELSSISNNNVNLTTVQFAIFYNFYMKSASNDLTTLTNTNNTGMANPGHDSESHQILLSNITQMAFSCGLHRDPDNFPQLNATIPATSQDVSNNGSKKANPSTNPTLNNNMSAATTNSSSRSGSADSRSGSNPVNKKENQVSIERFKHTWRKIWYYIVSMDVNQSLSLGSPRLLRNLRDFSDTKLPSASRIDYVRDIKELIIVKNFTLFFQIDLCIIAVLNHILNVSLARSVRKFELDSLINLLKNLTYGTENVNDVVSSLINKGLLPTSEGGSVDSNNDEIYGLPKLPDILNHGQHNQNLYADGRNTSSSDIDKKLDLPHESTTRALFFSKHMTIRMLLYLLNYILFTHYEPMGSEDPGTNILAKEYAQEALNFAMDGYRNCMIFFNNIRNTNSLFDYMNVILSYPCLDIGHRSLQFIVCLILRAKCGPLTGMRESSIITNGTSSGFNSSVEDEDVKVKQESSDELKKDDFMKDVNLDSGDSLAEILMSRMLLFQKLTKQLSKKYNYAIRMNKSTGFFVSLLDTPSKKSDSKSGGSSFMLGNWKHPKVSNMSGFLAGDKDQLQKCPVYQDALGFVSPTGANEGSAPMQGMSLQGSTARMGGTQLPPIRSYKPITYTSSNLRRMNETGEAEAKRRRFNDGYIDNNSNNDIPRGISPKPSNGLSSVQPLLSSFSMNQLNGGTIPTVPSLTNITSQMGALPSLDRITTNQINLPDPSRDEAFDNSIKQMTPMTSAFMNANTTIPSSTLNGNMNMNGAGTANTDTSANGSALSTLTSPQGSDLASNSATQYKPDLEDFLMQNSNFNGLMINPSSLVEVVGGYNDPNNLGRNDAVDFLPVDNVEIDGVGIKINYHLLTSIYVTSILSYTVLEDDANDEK
row,Sequence,PBM E-score
1,ACCCAGTA,-0.253
2,CATCCCGG,0.312
3,AATGTCCG,0.443
4,GACCCGTC,0.0739
5,CTCGCCGA,0.276
6,CCCGAAAA,0.426
7,ATCCGGAT,0.414
8,CATCCGCA,0.224
9,TACCGCAA,0.08
10,AACCGGGA,0.193
11,CACGCCAA,-0.148
12,GCTCAGTA,-0.239
13,CGTCCGAG,0.401
14,AAGTCCGG,0.47
15,GCCGGAAC,0.371
16,GCTCCGAA,0.367
17,AGTTTCCG,0.39
18,CGAGAAAC,0.187
19,ATCTCCGG,0.483
20,GCGGGAAC,0.212
21,ATCGAATG,-0.076
22,GACCGATA,0.434
23,GCTCTTCC,0.0685
24,GTTTCGTA,0.11
25,AAAACCGA,0.396

row,Sequence,PBM E-score
1,ATAACTCC,0.4
2,AACCGGAA,0.337
3,CCGAATAC,0.365
4,GCATCGGA,0.383
5,ATACCCCC,0.283
6,CGGAGCTA,0.443
7,CGATAAGA,0.291
8,AACCCCCG,0.262
9,AGATCCGC,0.263
10,CCGGAATC,0.416
11,ACGGATAG,0.11
12,AAGGGTCA,-0.124
13,CTCTACAG,-0.311
14,CTGGAGGC,-0.096
15,TAATTAGA,0.0224
16,ATCGGCAG,0.315
17,ACGTCTAC,-0.179
18,AACGCCGG,0.397
19,AATGGGCG,-0.0792
20,CGCCCTCA,-0.149
21,TATCTCAA,-0.0851
22,CCGATATC,0.458
23,GGGTTACA,0.0182
24,TCGCCCGA,0.362
25,GGAATCAC,0.196

row,Sequence,PBM E-score
1,GCCCGACA,0.255
2,CATTTCCG,0.352
3,CGGCTTTC,0.259
4,ATTCCCGC,0.318
5,CATTCCGA,0.294
6,CGAAAAAC,0.169
7,ACCCGAAA,0.31
8,GGACCCAA,0.124
9,GTTTCGGA,0.389
10,ATGCGCTA,-0.0961
11,ATAGCCGG,0.397
12,ACTTATCG,0.415
13,ATTCCCCG,0.286
14,CGGATGTA,0.427
15,GCTCCGAC,0.212
16,AGGGAACG,-0.0997
17,ATGCCAGG,-0.127
18,CCGGTGGA,0.39
19,GGGTCATA,-0.00686
20,CGGACCGC,0.367
21,AATCATTC,-0.0493
22,TAAGCCGA,0.382
23,ACGATACC,0.179
24,ATTTCGGC,0.326
25,CGTCTGAC,-0.045

row,Sequence,PBM E-score
1,GGATCGAC,0.17
2,CACCGAGA,0.259
3,CGCCATAA,-0.0284
4,AACGGCCG,0.405
5,CCGGACAC,0.351
6,TTACCGAA,0.233
7,AACGCCGT,0.273
8,CCAGTGCG,0.0478
9,AGTGCCAT,-0.0559
10,TATTGCGA,0.0517
11,CGGGCGAA,0.375
12,CAGGAAAA,-0.0124
13,ATAACGGC,0.355
14,CCGTTCCA,0.172
15,ATTATCGC,0.132
16,CTCCGTTA,0.367
17,CCGGCAAG,0.269
18,AACCGAAT,0.301
19,GAAGGCAA,-0.137
20,CTTCAAGA,-0.235
21,CCGATACA,0.43
22,AAGCCCGT,0.232
23,AAGCTCGG,0.36
24,CTCCGATA,0.432
25,GGGACCGA,0.329

row,Sequence,PBM E-score
1,AGGGCTTA,-0.203
2,GAAAGACA,-0.0415
3,ACGGGGAT,0.383
4,CCATTAGG,-0.215
5,CAACACCG,0.13
6,CACGATAG,-0.138
7,CCAAATTC,-0.0397
8,ATATCGTA,0.11
9,CCGGAAGC,0.336
10,CGCGGATC,0.172
11,TCCGTTAA,0.408
12,CGCGTCAC,-0.174
13,ACCGAGCT,0.294
14,CGGGATTA,0.454
15,ATCGCCGA,0.445
16,TGGATACA,-0.288
17,GCGATAAA,0.258
18,TTCGTAAA,-0.199
19,CAACTGGG,-0.122
20,GCCGCCGA,0.26
21,ACGGGCCG,0.29
22,ATTTAATC,0.153
23,AACGTCCG,0.371
24,GCCAAGTA,-0.218
25,ACTGGGAG,-0.0791

row,Sequence,PBM E-score
1,GAGCCGGC,0.339
2,CTCCGGCA,0.371
3,ATACCCGC,0.253
4,CACTCCGC,0.156
5,AGCAGGAT,-0.0378
6,CGGAGCTC,0.313
7,GCGGAGTA,0.25
8,CATTAACC,0.0537
9,TCGTTCAA,-0.246
10,GGGCGGAC,0.279
11,CAGATAGG,-0.142
12,CCTTGTCA,-0.311
13,GACGGACC,0.285
14,ACTGTCAG,-0.224
15,ACTCCCAG,-0.0473
16,CCGCCCCG,0.347
17,GGGAAACA,0.112
18,CTGCTCCA,-0.239
19,TCACCGCA,0.0366
20,TACGATAA,0.0399
21,CCCCATCG,0.172
22,AGCGCACC,0.149
23,CGGAAATA,0.487
24,AAAACCCT,-0.0696
25,CAGCCGAG,0.238

row,Sequence,PBM E-score
1,CCGAAACC,0.298
2,AAACAGCC,-0.0624
3,AACTATGG,-0.0562
4,CGACCTAA,0.161
5,AATCCGGT,0.418
6,GATCTGCC,0.03
7,CCGAGCGA,0.36
8,CGGCCGTA,0.417
9,CTCGGATC,0.383
10,AAACACCT,-0.0632
11,CTTCGAAA,-0.279
12,ACGGAGAG,0.284
13,AACGCGAA,0.121
14,ACCGGTCG,0.289
15,CAGTCCGC,0.0912
16,CCCGGCCC,0.341
17,CTAAATCC,0.386
18,AATTGCAC,-0.191
19,CGATATAA,0.308
20,CGGAGATC,0.411
21,ATGAAGTG,-0.133
22,AACGTTGT,-0.162
23,CGGAATTC,0.319
24,AGTTGAGC,-0.188
25,AGATAGCC,0.0418

row,Sequence,PBM E-score
1,ACCGGCCT,0.181
2,AGGAGATC,-0.098
3,GGGGGATA,0.134
4,GTACGGAC,0.26
5,ACCTCGGG,0.26
6,ACGATATA,-0.0495
7,ACTCGGCG,0.259
8,GTATCGAA,-0.152
9,CAACGGAA,0.285
10,CGATCGGC,0.312
11,ACGTCTGG,-0.202
12,AGGCGCCC,-0.0775
13,ATTTTCCA,-0.0537
14,ACCTAGGC,-0.18
15,AATAGATG,-0.118
16,GCGAGCGC,0.137
17,CGCGCCGC,0.228
18,CGGACAAA,0.405
19,CTATCGTA,-0.17
20,TGTCCACA,-0.159
21,AATCCCCC,0.133
22,ACTCCCGG,0.378
23,CGCCGGTA,0.345
24,TGCGGACA,0.22
25,CTCACAGA,-0.242

row,Sequence,PBM E-score
1,CGTGGTTA,-0.251
2,TACCGGAA,0.442
3,ACACTGAA,-0.0306
4,GCACGATA,0.0171
5,CGGAGTTC,0.394
6,ACGATACG,-0.263
7,TCCGGACA,0.444
8,GTGAGCAC,-0.232
9,ATGATCCC,0.0807
10,ACCGGGCG,0.385
11,ATCGGATC,0.339
12,ACTCCGAC,0.353
13,CGGTCGTC,0.165
14,ATACGTCA,0.0245
15,AGATTCTG,-0.14
16,CGGACATC,0.365
17,GTCACCGA,0.142
18,ACTATCAA,0.0295
19,ACGGACCC,0.278
20,ATAAGAAG,0.0696
21,GCCAGTTA,-0.14
22,AAGCCTAA,-0.0872
23,ATCGGGCG,0.36
24,CCGGAGGA,0.432
25,CTCCGACA,0.291

row,Sequence,PBM E-score
1,AGGACCCG,0.218
2,ACGTACAC,-0.181
3,ACCGGGCC,0.373
4,CGGCCGAG,0.449
5,GAGGAGAC,-0.0943
6,AACCGGCT,0.252
7,CCGAAAGC,0.369
8,ACGTCGGA,0.256
9,ACCGGTAG,0.228
10,ATCGGCCG,0.443
11,CCGGATAA,0.435
12,AGGGGGAC,-0.213
13,ATAGCCTA,-0.189
14,CTTGGTGA,-0.102
15,ATCCGCCG,0.375
16,TAACCCGA,0.355
17,CTACCCGA,0.161
18,AGCATCCG,0.215
19,ACGGACAG,0.113
20,GACGGGCC,0.142
21,ACATTGGA,-0.0771
22,CTCTCATC,-0.159
23,CCCCCGGG,0.324
24,CGGGGGAA,0.354
25,ATATCTCC,0.437

row,Sequence,PBM E-score
1,CGAGCGGC,0.238
2,GTCGCCGA,0.246
3,GTTGGTTA,-0.0552
4,AGGTGAAG,-0.184
5,CCGCCTCC,0.0265
6,CCCCGGGG,0.388
7,CTCCCGGC,0.33
8,AGGCCGAG,0.303
9,CAAGCCGG,0.292
10,ATGCCTAA,-0.21
11,GCGACGGA,0.258
12,ACGCCCCG,0.193
13,CCACCTGC,-0.121
14,ACCGGATC,0.296
15,CCCCGGGA,0.348
16,CCGTAGCG,0.27
17,CTTCCCAA,-0.197
18,AAATCGGG,0.246
19,ATGAGTTA,-0.207
20,CATAGGCG,-0.196
21,TACTGGGA,-0.0481
22,CGGGGCCC,0.258
23,ACAAGGGC,-0.112
24,GCACTCGC,-0.0299
25,CCGGTAAA,0.456

row,Sequence,PBM E-score
1,ACCGGCGG,0.418
2,AGTGGACG,0.0359
3,ATCAACAT,-0.109
4,CGCGAGCA,-0.126
5,GCGGACGC,0.0721
6,GGGTCTTA,0.0728
7,AACCAAGT,-0.152
8,GCGGAAAC,0.24
9,CTTGGACA,-0.0486
10,AGGAAAGA,-0.275
11,ATATTTCC,0.427
12,TACCGATA,0.378
13,CGGTCATC,0.192
14,CCATTCAA,-0.16
15,AGGTGCTC,-0.269
16,ATTCCGAA,0.375
17,CACCGATA,0.375
18,TACGGTAA,0.0382
19,ATAACCGC,0.157
20,AAGGCCGT,0.212
21,AGCTCCAA,-0.276
22,GCGATACC,0.192
23,CCGCCTTA,-0.0179
24,AAAGAAGA,-0.0993
25,GGGAGTAA,0.147

row,Sequence,PBM E-score
1,CCGATAAC,0.447
2,TCACCGGA,0.373
3,ACCGGAAG,0.333
4,CCATAGGA,-0.258
5,AATGATCA,-0.179
6,CCGGAACA,0.376
7,GATTCTAC,-0.0077
8,ATATGGAC,-0.0394
9,AAAGTCCG,0.446
10,GAAGTGGC,-0.0295
11,GGGACATA,0.0939
12,TAGCTTGA,-0.226
13,AGGCGGAC,0.288
14,CCGAAATC,0.401
15,CACCGAAA,0.261
16,TATCAGCA,0.0209
17,AGTCCGGG,0.393
18,ATTTCCAA,0.0623
19,GCCGGAGA,0.372
20,AACGATAG,0.118
21,AGTCCGCG,0.297
22,CGGGAGAC,0.216
23,ACGCTTGG,-0.193
24,CTCGGAAC,0.31
25,AGGCGGTA,-0.131

row,Sequence,PBM E-score
1,AGGACGTA,0.00968
2,GTTTCTAA,0.105
3,ACGGATAA,0.282
4,GCCAACAC,0.0365
5,AATTGCAG,-0.0487
6,AGCGGACA,0.326
7,CTTGCACA,-0.136
8,AGTCCAAA,-0.119
9,AGATTCGA,-0.117
10,CTCACCGA,0.157
11,AGTTCCTG,-0.178
12,ATATCTTC,0.152
13,AAAACTAG,-0.116
14,ACCCGGAC,0.372
15,CGACACGA,0.0811
16,ACCCGCTA,0.209
17,AGCCCGCC,0.184
18,TCACGCGA,-0.0375
19,CAATCGGG,0.205
